About 1,200 (3.2%) of roughly 38,000 compounds showed an effect of 50% or more. The median lay at about -58%. Shown is part of a subset that was picked to be rich in strong results.
system: Plasmodium falciparum; assay: Calibr Malaria Delayed Death Assay SOP; assay type: functional, organism-based; set-up: scale not given: in the data most compounds retested in dose-response had high values; conditions: concentration 4.99e-06 (unit not given; other assays of the set use mol/L)

Row | Structure (SMILES) | Percent Effect [%]
1 | CNS(=O)(=O)c1cccc(C(C)NCc2ccncc2)c1 (stereo unspecified) | -55.25
2 | CC(C)C(C)NC(=O)CNc1cc2c(cc1Cl)NC(=O)CO2 (stereo unspecified) | -65.88
3 | CCOCCN1CCN(CC(O)c2ccc(C(F)(F)F)cc2)CC1 (stereo unspecified) | 21.93
4 | CN(Cc1ccco1)C[C@H]1OC[C@@H]2CCN(Cc3ccsc3)C[C@@H]21.O=C(O)C(F)(F)F.O=C(O)C(F)(F)F | 65.82
5 | COc1ccc(CCC(=O)NCc2cc(C)on2)cc1 | -56.8
6 | Cc1nc(C)n(CC2CCCN2CCCc2nc3ccccc3o2)n1 (stereo unspecified) | -41.56
7 | c1cc2occc2c(N2CCCC(c3nncn3C3CC3)C2)n1 (stereo unspecified) | -31.64
8 | CCN(C(=O)CN1CCCC1Cc1ccccc1)c1ccccc1 (stereo unspecified) | 59.02
9 | CC(C)CC(NCc1ccsc1)c1ccccn1 (stereo unspecified) | 58.77
10 | Cc1cc(C)cc(CN2CCN(Cc3cc(C#N)n(C)c3)CC2=O)c1 | 14.32
11 | O=C(COc1ccc(Cl)cc1)N1CCOCC1c1ncon1 (stereo unspecified) | -73.82
12 | O=C(NCc1cccs1)[C@@H]1CC[C@@H]2[C@@H](CCN2CC2CCC2)O1.O=C(O)C(F)(F)F | 20.57
13 | COCc1nn(C(C)C)c2c1CCN(Cc1ccc(C)o1)C2.O=C(O)C(F)(F)F | -30.71
14 | CN(Cc1cccc(F)c1)C(=O)CS(=O)(=O)Cc1c(Cl)cccc1Cl | 82.58
15 | CCN1CCN(c2ccc(F)cc2C(C)NCc2nc(C)no2)CC1 (stereo unspecified) | 4.183
16 | CC(C)c1nc2c(n1C)CCN(CC(=O)Nc1ccc(Cl)cn1)C2 | -37.81
17 | Cc1cnn(CCNCC(O)c2ccc(F)c(F)c2)c1 (stereo unspecified) | 43.94
18 | O=C1CCC2(CCN(CC[C@H](O)c3ccccc3)CC2)CN1CCO | -15.36
19 | COc1cccc(CNC2CCCOc3cc(C)ccc32)n1 (stereo unspecified) | 67.49
20 | CC(C(=O)NCC1CCCCC1)S(=O)(=O)Cc1csc(-c2cccs2)n1 (stereo unspecified) | -110.5
21 | CC(C)CN1CCCC1c1ccc(C(=O)Nc2cc[nH]n2)s1 (stereo unspecified) | 42.59
22 | O=C(c1ccoc1)N1CCC2(CCCN(c3ncc(F)cn3)C2)C1 (stereo unspecified) | -22.39
23 | Cc1ccc([C@]2(O)CC[C@H]3CN(Cc4ccc(Cl)cc4Cl)C[C@H]32)nc1 | 64.98
24 | O=C(Nc1nnc[nH]1)C(c1cccc(F)c1)N1CCOCC1 (stereo unspecified) | -17.23
25 | CCC(CNC(=O)COC)Oc1cccc(F)c1 (stereo unspecified) | -58.01
26 | O=C(NCc1cccnc1)C1=NN(c2ccccc2)C(=O)CN1 | 39.33

Row | Structure (SMILES) | Percent Effect [%]
27 | COc1ccc(OCC2CCCN(Cc3ccncc3)C2)cc1 (stereo unspecified) | 2.701
28 | Cc1nc(C2CCCNC2)cc(N(C)CCc2ccccc2)n1 (stereo unspecified) | 52.76
29 | CCc1ccccc1CN1CCN(Cc2ncc[nH]2)[C@H]2CS(=O)(=O)C[C@H]21 | -62.66
30 | CC(=O)N1CCC2(CCN(Cc3cccc(F)c3)CC2)CC1.O=C(O)C(F)(F)F | -62.85
31 | Cc1nc(N(C)C)nc(C)c1NS(=O)(=O)c1ccccc1Cl | -104.4
32 | O=C(O)C(F)(F)F.O=C(O)C(F)(F)F.c1cncc(OC[C@@H]2CCC[C@@]23CN(Cc2nccs2)CCO3)c1 | -94.41
33 | CN(C(=O)Cn1nc(-c2cccs2)ccc1=O)C1CCS(=O)(=O)C1 (stereo unspecified) | -97.97
34 | COc1cc(CN2CCCC2)ccc1Oc1ccc2c(c1)CC(CN)O2 (stereo unspecified) | 58.6
35 | CC(C)C(=O)Nc1ccc2c(c1)ncn2CC(=O)NCCN(C)C | -104.6
36 | O=C1N(Cc2ccc(F)c(F)c2)CCCC1(O)CNCc1ncc[nH]1 (stereo unspecified) | -127.8
37 | O=C(Nc1c(N2CCCC2)cccc1N1CCCC1)c1ccccn1 | -13.71
38 | CS(=O)(=O)CCN1CCC(Nc2c(Cl)cccc2C#N)CC1 | -32.59
39 | OCCN1CCN(CC(O)c2ccc(OC(F)(F)F)cc2)CC1 (stereo unspecified) | -7.34
40 | Cc1nc(CCNc2nc(N(C)C)nc3c2CCCC3)cc(=O)[nH]1 | -16.34
41 | O=C(C1CCOCC1)N1CC[C@@H](N2CCOCC2)[C@@H]1Cc1ccccc1 | 3.107
42 | CC(C)NC(=O)[C@@H]1CC[C@@H]2[C@@H](CCN2Cc2cn(C)c3ccccc23)O1.O=C(O)C(F)(F)F | 76.85
43 | Cc1cccc(CN2CCCC3(CCN(CC4CCCO4)CC3)C2)n1.O=C(O)C(F)(F)F.O=C(O)C(F)(F)F (stereo unspecified) | 42.53
44 | O=C(O)C(F)(F)F.O=C(O)C(F)(F)F.c1cc(CN2CC[C@H]3CO[C@H](CN4CCOCC4)[C@H]3C2)cs1 | -2.124
45 | O=C(c1cnn[nH]1)N(CCCO)Cc1cccnc1 | -126.7
46 | CC(C)NC(=O)CN1CCN(CC2CCOc3ccccc3C2)CC1 (stereo unspecified) | -22.48
47 | CCN1CCN(S(=O)(=O)c2cc(C)c(Cl)cc2Cl)CC1 | 62.85
48 | O=C(O)C(F)(F)F.O=C(O)C(F)(F)F.c1cc2c(cc1CN1CC[C@H]3CO[C@H](CN4CCCC4)[C@H]3C1)OCO2 | 77.9
49 | COc1ccc(CN2CCC3(CC2)CN(c2ccccn2)CCO3)cc1.O=C(O)C(F)(F)F.O=C(O)C(F)(F)F | 60.62
50 | CCn1nccc1CNc1nc(N)nc2c1nc(C)n2C | -33.19
51 | CC1CCN(C(=O)C(C)Oc2ccc3c(c2)OCO3)CC1 (stereo unspecified) | -27.65
52 | Cn1nc(-c2ccccc2)c(Cl)c1C(=O)O | 13.43

Row | Structure (SMILES) | Percent Effect [%]
53 | c1ccc(CCCN2CCOC(Cn3cccn3)C2)cc1 (stereo unspecified) | -23.01
54 | FC1(F)CCN(Cc2cccnc2)CC12CCN(c1ccccc1)C2.O=C(O)C(F)(F)F.O=C(O)C(F)(F)F.O=C(O)C(F)(F)F (stereo unspecified) | 84.58
55 | CNc1cncc(C2CCCN2Cc2ccnc(N3CCCC3)n2)n1 (stereo unspecified) | -40.21
56 | CCCN(CCC)c1ncc(S(=O)(=O)c2ccccc2)c(N)n1 | -11.95
57 | COCC1CN(CCOc2ccc(Cl)cc2)Cc2c1cnn2C.O=C(O)C(F)(F)F.O=C(O)C(F)(F)F (stereo unspecified) | -4.236
58 | CC(C)(C)n1cc(C2=CCN(CCNC(=O)c3ccccc3)CC2)cn1 | 15.76
59 | COc1ccccc1CCN[C@@H]1c2ccccc2C2(CCNCC2)[C@H]1O | 81.73
60 | CC/C=C(/C)C(=O)NCCc1csc(N2CCCC2)n1 | 23.92
61 | O=c1ccc(-c2cccs2)nn1CN1CCc2ccccc2C1 | -135
62 | COc1ccc(CNCCC(=O)N2CCc3sccc3C2)cc1O | 34.01
63 | CN(C)c1nc(NCc2ccccc2Cn2cccn2)ncc1F | -30.26
64 | CS(=O)(=O)c1ccccc1-n1cc(NC(=O)CC2C=CCC2)cn1 (stereo unspecified) | -87.45
65 | COc1cc(F)ccc1N(C)Cc1cccnc1 | -76.29
66 | CCCN1CCC(c2nc3ccc(-c4cccc(OC)c4)cn3n2)CC1.O=C(O)C(F)(F)F | -29.22
67 | O=C(Cn1cc(-c2ccccc2)ncc1=O)NC1CCCCC1 | -177.8
68 | CN1CCCN(S(=O)(=O)c2cnn(C)c2)c2cc(Cl)ccc21 | -19.46
69 | COCC1COCCC12CCN(S(=O)(=O)c1ccc(C)cc1)CC2 (stereo unspecified) | -77.98
70 | COCC1CCCN(C(=O)c2ccc(N(C)Cc3cnn(C)c3)nc2)C1 (stereo unspecified) | -103.7
71 | COc1cc(C(=O)NCc2ccc3c(c2)CCCN3C)cc(OC)c1Br | 65
72 | CCn1nc(C)c2ccn(CC(=O)NCCN3CCCCC3)c(=O)c21 | -46.75
73 | Cn1ncc2c(NC3CCCN(C(=O)C4CC4)C3)nc(C(C)(C)C)nc21 (stereo unspecified) | -80.8
74 | COCC1c2c(cnn2C)CCN1C(=O)c1cscn1.O=C(O)C(F)(F)F (stereo unspecified) | -119.3
75 | Cc1ncsc1-c1nnc(C2CCN(Cc3ccc(Cl)cc3)CC2)o1 | -44.81
76 | COC(=O)c1cccn1C1CCN(C(=O)c2ccc(C)cc2O)CC1 | -37.36
77 | Cc1cc(CN2CCOC(CNc3cccnn3)C2)no1 (stereo unspecified) | -113
78 | COCC1(Nc2nc(C)nc3c2cnn3C)CCCC1 | -148.5

Row | Structure (SMILES) | Percent Effect [%]
79 | O=S(=O)(NCCN1CC=CC1)c1cncc(Cl)c1 | -138.1
80 | Cn1ccnc1CN1CC2(CCN(Cc3ccncc3)C2)C1 | -45.53
81 | NS(=O)(=O)c1ccc(CNCC(=O)NCc2ccc(Cl)cc2Cl)cc1 | -66.27
82 | CCn1nccc1C(=O)NC(Cn1cccn1)C(C)(C)C (stereo unspecified) | -34.87
83 | O=C(NCCc1cccc(F)c1)c1nc2c(s1)CCCN2C(=O)C1CC1 | -105
84 | COc1ccc(CCC2CCCCN2)cc1OC (stereo unspecified) | -120.3
85 | O=C(O)C(F)(F)F.O=C(O)C(F)(F)F.O=C(O)C(F)(F)F.O=C(O)C(F)(F)F.c1ccc(CN2CCC3(CC2)CCN(Cc2cccnc2)C3)nc1 | 17.02
86 | Cn1cc(I)c(C(=O)NC2CCCCC2)n1 | -69.52
87 | CC1CCCCN1CCNC(=O)c1ccn(-c2cccc(F)c2)n1 (stereo unspecified) | 62.87
88 | CN(C)[C@@H]1CCN(S(C)(=O)=O)[C@H]1Cc1ccccc1 | 16.37
89 | Cc1ccc(CN(C)CC2(O)CCCN(C)C2)o1 (stereo unspecified) | 53.08
90 | Cc1noc(C)c1C(=O)N1CCC2(CC(N(C)c3ccncn3)C2)C1 (stereo unspecified) | -76.24
91 | Cn1cc(CN2C[C@@H]3CCC[C@@H](OCc4cccnc4)[C@@H]3C2)cn1 | -83.15
92 | CC(NCc1cn(CCC(N)=O)c2ccccc12)c1nncn1C (stereo unspecified) | -188.2
93 | Cc1ccoc1C(=O)NC1CCN(Cc2ccccc2F)CC1 | -117.1
94 | Cc1csc(CN(C)C(C)C(=O)N2CCc3ccccc3C2)n1 (stereo unspecified) | -122.6
95 | CCN(C)CC1CCN(c2ncc(Br)cn2)C1 (stereo unspecified) | -58.14
96 | c1ccc(COCC2CN(Cc3ccsc3)Cc3nccn3C2)nc1 (stereo unspecified) | 1.035
97 | CCN1CCN(c2ccc(F)cc2C(C)NCc2ccnn2C)CC1 (stereo unspecified) | 75.25
98 | O=C(c1ccccc1)N1CC[C@H]2C[C@H](c3nnc(C4CC4)o3)O[C@@H]2C1 | -87.6
99 | CC(Cn1cccn1)NCCCc1nc(-c2cccs2)no1 (stereo unspecified) | 66.81
100 | COc1ccc2c(c1)C(NCCc1c(C)noc1C)CCCO2 (stereo unspecified) | 29.88
101 | COc1ccc2c(ccn2CCC(=O)N[C@H](C(=O)O)C(C)C)c1 | -46.34

From ChEMBL document CHEMBL3988442, “University of Dundee, Small-Polar-MMV Screening Library” (2021)
